Measurements: PubChem BioAssay (Tox21)
Results filed as inconclusive are left out. Where a call stands in place of a potency, no number is given. Active and inactive are the calls of the source. Calls follow the shape of the full dose curve.

Target: 5-hydroxytryptamine receptor 2A (Homo sapiens) (UniProt P28223)
Test: 5-hydroxytryptamine receptor 2A (HTR2A) small molecule agonists, cell-based qHTS assay (AID 1963587); also: nearly all actives have a fitted effect of over 30% in size
Outline: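 Kinetic calcium-flux fluorescence (2 min, 1 sec intervals) after compound addition in agonist mode. HTR2A-CHO cells were cultured 18 h, then dye-loaded 1 h at 37 C.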

Sequence of 5-hydroxytryptamine receptor 2A (Homo sapiens) (P28223 whole entry, looked up): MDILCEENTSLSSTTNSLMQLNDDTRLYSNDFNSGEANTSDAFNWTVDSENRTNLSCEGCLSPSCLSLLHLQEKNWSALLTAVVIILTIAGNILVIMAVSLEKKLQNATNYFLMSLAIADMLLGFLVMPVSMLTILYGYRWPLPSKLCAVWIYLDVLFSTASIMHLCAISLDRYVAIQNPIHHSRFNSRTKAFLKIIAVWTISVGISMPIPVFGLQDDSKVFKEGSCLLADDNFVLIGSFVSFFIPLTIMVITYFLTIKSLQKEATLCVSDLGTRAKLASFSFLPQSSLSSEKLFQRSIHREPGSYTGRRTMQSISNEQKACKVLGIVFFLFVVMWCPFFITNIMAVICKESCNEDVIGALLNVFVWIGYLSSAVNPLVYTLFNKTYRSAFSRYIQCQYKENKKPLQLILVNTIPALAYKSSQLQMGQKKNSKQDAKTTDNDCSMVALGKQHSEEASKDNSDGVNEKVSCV

Compound	Potency
O=c1cc[nH]c(=S)[nH]1	inactive
CN(C)C	inactive
CCCCCCCC(=O)O	inactive
CCCCCCCCOc1ccc(C(=O)c2ccccc2)c(O)c1	inactive
CC1=C(C)S(=O)(=O)CCS1(=O)=O	inactive
OCC(O)CS (stereo not given)	inactive
N[C@@H](Cc1cc(I)c(Oc2cc(I)c(O)c(I)c2)c(I)c1)C(=O)O	inactive
C=C(C)CNCC	inactive
O=c1[nH]c(=O)n([C@H]2C[C@H](O)[C@@H](CO)O2)cc1Br	inactive
CCCCCCCCCCCCCCCO	inactive
Cc1cccc2n[nH]nc12	inactive
O=C(Cl)c1cccc(C(=O)Cl)c1	inactive
Cc1ccc(C)c(O)c1	inactive
CC1(C)CC(N=C=O)CC(C)(CN=C=O)C1 (stereo not given)	inactive
CC(=O)OC[C@H]1O[C@@](COC(C)=O)(O[C@H]2O[C@H](COC(C)=O)[C@@H](OC(C)=O)[C@H](OC(C)=O)[C@H]2OC(C)=O)[C@@H](OC(C)=O)[C@@H]1OC(C)=O	inactive
CCCCCNCCCCC	inactive
CC(C)(CO)CO	inactive
O=CCc1ccccc1	inactive
CC[Si](OC(C)=O)(OC(C)=O)OC(C)=O	inactive
Cc1cc(C(C)(C)C)c(O)c(C(C)(C)C)c1	inactive
NCCOCCO	inactive
O=C(O)CN(CC(=O)O)CC(=O)O	inactive

Compound	Potency
CCO[Si](CCCN)(OCC)OCC	inactive
CC/C(C)=N/O	inactive
O=C(O)Cn1c(=O)n(Cc2ccc(Br)cc2F)c(=O)c2ccc(Cl)cc21	inactive
Oc1ccc2ccccc2c1N=Nc1ccccc1	inactive
Cc1ccc(C)c(C)c1	inactive
NC(=S)NNC(N)=S	inactive
CC/C=C(\C(=O)N[C@@H]1C(=O)N2C(C(=O)OCOC(=O)C(C)(C)C)=C(COC(N)=O)CS[C@H]12)c1csc(N)n1	inactive
C1COCCN1	inactive
CC(=O)Nc1ccc(C(=O)O)cc1	inactive
CCCCCCCCCCCC[N+](C)(C)C	inactive
CC(C)CC(C)CC(O)CC(C)C (stereo not given)	inactive
CCCCNS(=O)(=O)c1ccccc1	inactive
CCOC(=O)C1OC1c1ccccc1 (stereo not given)	inactive
Nc1ccc2c(c1)C(=O)c1ccccc1C2=O	inactive
CC(O)CC(C)(C)O (stereo not given)	inactive
C=CCCCCCCCCC(=O)O	inactive
CC(=O)C1=C(C)[C@@H]2C[C@@]3(C1)[C@H](C)CC[C@H]3C2(C)C	inactive
COc1cc([C@H]2Oc3cc([C@H]4Oc5cc(O)cc(O)c5C(=O)[C@@H]4O)ccc3O[C@@H]2CO)ccc1O	inactive
CCCCCCCCCCN	inactive
COc1ccc(Nc2ccccc2)c(C)c1	inactive
CC1(C)O[C@@H]2[C@@H](CO[C@@]3(COS(N)(=O)=O)OC(C)(C)O[C@@H]23)O1	inactive
CCCCCCO	inactive

Compound	Potency
NS(=O)(=O)O	inactive
CC(=O)CC(=O)N(C)C	inactive
C=CC[N+](C)(C)CC=C	inactive
CCNc1cccc(C)c1	inactive
CCCC(C)=O	inactive
O=C1CCCCCCCCCCC1	inactive
CCCCNC(=O)NS(=O)(=O)c1ccc(C)cc1	inactive
CCCCCCOCCO	inactive
Cc1ccc(S(=O)(=O)Oc2ccc(N=Nc3ccc(-c4ccc(N=Nc5c(O)ccc6cc(S(=O)(=O)O)cc(S(=O)(=O)O)c56)c(C)c4)cc3C)cc2)cc1	inactive
O=C(OCC1CCC2OC2C1)C1CCC2OC2C1 (stereo not given)	inactive
Clc1ccc(Cl)c(Cl)c1Cl	inactive
CC(C)(N)CO	inactive
CCOc1ccc(NC(=O)CC(C)O)cc1 (stereo not given)	inactive
CC(=O)CC(C)(C)O	inactive
O=C(O)c1ccc(O)cc1	inactive
COC(=O)C(C)Oc1ccc(Oc2ncc(C(F)(F)F)cc2Cl)cc1 (stereo not given)	inactive
Cc1cccc(O)c1C	inactive
O=CCCCC=O	inactive
CCCOC(=O)NCCCN(C)C	inactive
O=C(OCCOCCOC(=O)c1ccccc1)c1ccccc1	inactive
CCCCCCCCCCCCS	inactive
